Values joined by “and” are separate entries in the source; they are usually repeats but may differ in a detail not shown here. Equal values may be shown once. Records with an inconclusive call do not appear. The source holds several records for some structures; these can differ, active in one and inactive in another. Active and inactive are the calls of the source. Unless noted, calls come from the whole dose curve; as a rule, active = well fitted curve in the direction sought with a large enough effect in the repeat runs; inconclusive = weak or mixed curves; inactive = no such curve, though single readings can be large; an effect the other way counts as inactive or inconclusive.

This note sets out measurements from PubChem BioAssay (Tox21).

Assay [1] can be described thus: qHTS assay to test for compound auto fluorescence at 535 nm (green) in HEK293 cells (AID 720680). On the technique in general: Quantitative high-throughput screening tests each substance at several concentrations.
A short description of assay [2]: qHTS assay to test for compound auto fluorescence at 535 nm (green) in HEK293 cell free culture (AID 720682). Put shortly:
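Intrinsic compound fluorescence is measured in culture medium containing 10% FBS, with excitation at 485 nm and detection at 535 nm, referenced to fluorescein.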

Assay [3] in a line: qHTS assay to test for compound auto fluorescence at 590 nm (red) in HEK293 cell free culture (AID 720683). The essentials: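 Cell-free wells of DMEM with 10% FBS received compound, and intrinsic fluorescence was read at excitation/emission 540/590 nm. Values expressed as equivalence to Rose Bengal sodium.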
A short description of assay [4]: qHTS assay to test for compound auto fluorescence at 590 nm (red) in HepG2 cell free culture (AID 720684). The essentials: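 Compound was pinned into wells holding MEM with 10% FBS and no cells, and red fluorescence was read at Ex/Em 540/590 nm. Signal is expressed as auto fluorescence equivalency relative to Rose Bengal sodium.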
A short description of assay [5]: qHTS assay to test for compound auto fluorescence at 535 nm (green) in HepG2 cell free culture (AID 720686).
Assay [6] in a line: qHTS assay to test for compound auto fluorescence at 460 nm (blue) in HepG2 cells (AID 720687). Put shortly: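 HepG2 cells in MEM with 10% FBS, attached overnight at 37 C, were exposed to compound or DMSO for 1 hr at 37 C, 5% CO2. Blue fluorescence was read at 405/460 nm, with triamterene as reference fluorophore.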
Assay [7] can be described thus: qHTS assay for identifying genotoxic compounds that show differential cytotoxicity against isogenic chicken DT40 cell lines with known DNA damage response pathways - wild type cell line (AID 743012). Note: nearly all actives have a fitted effect of over 60% in size. Note: potency is the fitted concentration of half-maximal effect. Put shortly: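 Using parental DT40 (300 cells/well), compounds delivered in DMSO incubate 40 h at 37 C/5% CO2. CellTiter-Glo reagent then stands 30 min at room temperature, and luminescence gives cell viability.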

Assay [8] is described as follows: qHTS assay for identifying genotoxic compounds that show differential cytotoxicity against isogenic chicken DT40 cell lines with known DNA damage response pathways - Rad54/Ku70 mutant cell line (AID 743015). Note: nearly all actives have a fitted effect of over 60% in size. Note: potency is the fitted concentration of half-maximal effect.
Assay [9] is described as follows: qHTS assay to identify small molecule antagonists of the androgen receptor (AR) signaling pathway - cell viability counter screen (AID 743033; note: nearly all actives have a fitted effect of over 45% in size).
For assay [10], the target named is Androgen receptor (Homo sapiens) (UniProt P10275). Description: qHTS assay to identify small molecule agonists of the androgen receptor (AR) signaling pathway using the MDA cell line (AID 743040; note: nearly all actives have a fitted effect of over 20% in size). The essentials:
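MDA-kb2 breast carcinoma cells carrying MMTV-luciferase (responsive to AR and GR), plated 5 h then treated 16 h with compounds at 37C, 0% CO2. Read-out was ONE-Glo luminescence after 30 min at room temperature.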

Assay [11] is described as follows: qHTS assay to identify small molecule antagonists of the androgen receptor (AR) signaling pathway using the MDA cell line - cell viability counter screen (AID 743041; note: nearly all actives have a fitted effect of over 45% in size; note: potency is the fitted concentration of half-maximal effect). Put shortly:
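MDA-kb2 AR-luc cells (MMTV-luciferase, AR/GR responsive) treated with compounds plus R1881 agonist for 16 h at 37C. CellTiter-Fluor added at 15.5 h; fluorescence read after 30 min in the same wells.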

The target of assay [12] is Androgen receptor (Homo sapiens) (UniProt P10275). Description: qHTS assay to identify small molecule antagonists of the androgen receptor (AR) signaling pathway using the MDA cell line (AID 743042; note: nearly all actives have a fitted effect of over 55% in size; note: potency is the fitted concentration of half-maximal effect). The essentials:
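MDA-kb2 breast carcinoma cells carrying MMTV-luciferase (AR/GR responsive) were co-treated with compounds and the agonist R1881 for 16 h at 37C. Inhibition read as ONE-Glo luminescence; CellTiter-Fluor fluorescence measured in parallel for cytotoxicity.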

Assay [13] can be described thus: qHTS assay to test for compound auto fluorescence at 460 nm (blue) in HepG2 cell free culture (AID 720685). Put shortly: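 Compound (23 nL) or DMSO pinned into cell-free MEM with 10% FBS; blue fluorescence read at 405/460 nm excitation/emission, expressed as auto-fluorescence equivalency to triamterene.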
The target of assay [14] is Glucocorticoid receptor (Homo sapiens) (UniProt P04150). Description: qHTS assay to identify small molecule agonists of the glucocorticoid receptor (GR) signaling pathway (AID 720691; active = well fitted activation curve with a large enough effect in the signal ratio in the repeat runs, not every such curve was filed as active; the % refers to the signal ratio). The conditions noted are these: GR-bla HeLa, beta-lactamase reporter ratio, 18 h; activation: at 62.4 µM (top of the series). The essentials:
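Reporter read-out: fluorescence intensity following 2 h room-temperature LiveBLAzer B/G FRET substrate loading. Prior step: GR-bla HeLa cells held 4 h, then treated 18 h at 37 C.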

For assay [15] the target is unchanged. Description: qHTS assay to identify small molecule antagonists of the glucocorticoid receptor (GR) signaling pathway (AID 720692; active = well fitted inhibition curve with a large enough effect in the signal ratio in the repeat runs, not every such curve was filed as active; the % refers to the signal ratio; note: potency is the fitted concentration of half-maximal effect). Put shortly:
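Dexamethasone (5 nM final) stimulated a stably integrated GRE-beta-lactamase reporter in HeLa cells during 18 h co-incubation with compounds; signal was quantified as fluorescence intensity of B/G FRET substrate after 2 h.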

The nature of assay [16]: qHTS assay to identify small molecule antagonists of the glucocorticoid receptor (GR) signaling pathway - cell viability counter screen (AID 720693). Note: nearly all actives have a fitted effect of over 55% in size. Note: potency is the fitted concentration of half-maximal effect.
A short description of assay [17]: qHTS assay for identifying genotoxic compounds that show differential cytotoxicity against isogenic chicken DT40 cell lines with known DNA damage response pathways - Rev3 mutant cell line (AID 743014). Note: nearly all actives have a fitted effect of over 55% in size. Note: potency is the fitted concentration of half-maximal effect.
Assay [18] in a line: qHTS assay to test for compound auto fluorescence at 460 nm (blue) in HEK293 cell free culture (AID 720681). The essentials:
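Compounds were added to cell-free DMEM with 10% FBS and fluorescence read directly. The blue channel used 405 nm excitation and 460 nm emission, with triamterene as the reference fluorophore.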

In assay [19] the target is Androgen receptor (Homo sapiens) (UniProt P10275). Description: qHTS assay to identify small molecule agonists of the androgen receptor (AR) signaling pathway (AID 743036; active = well fitted activation curve with a large enough effect in the signal ratio in the repeat runs, with a control signal flat, not every such curve was filed as active; the % refers to the signal ratio). The essentials: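 Agonist activity was scored by beta-lactamase reporter fluorescence in stably transfected HEK293 cells exposed to compounds for 16 h at 37C and 5% CO2. Substrate loading took 2 h at room temperature.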
Androgen receptor (Homo sapiens), sequence (P10275 whole entry, looked up): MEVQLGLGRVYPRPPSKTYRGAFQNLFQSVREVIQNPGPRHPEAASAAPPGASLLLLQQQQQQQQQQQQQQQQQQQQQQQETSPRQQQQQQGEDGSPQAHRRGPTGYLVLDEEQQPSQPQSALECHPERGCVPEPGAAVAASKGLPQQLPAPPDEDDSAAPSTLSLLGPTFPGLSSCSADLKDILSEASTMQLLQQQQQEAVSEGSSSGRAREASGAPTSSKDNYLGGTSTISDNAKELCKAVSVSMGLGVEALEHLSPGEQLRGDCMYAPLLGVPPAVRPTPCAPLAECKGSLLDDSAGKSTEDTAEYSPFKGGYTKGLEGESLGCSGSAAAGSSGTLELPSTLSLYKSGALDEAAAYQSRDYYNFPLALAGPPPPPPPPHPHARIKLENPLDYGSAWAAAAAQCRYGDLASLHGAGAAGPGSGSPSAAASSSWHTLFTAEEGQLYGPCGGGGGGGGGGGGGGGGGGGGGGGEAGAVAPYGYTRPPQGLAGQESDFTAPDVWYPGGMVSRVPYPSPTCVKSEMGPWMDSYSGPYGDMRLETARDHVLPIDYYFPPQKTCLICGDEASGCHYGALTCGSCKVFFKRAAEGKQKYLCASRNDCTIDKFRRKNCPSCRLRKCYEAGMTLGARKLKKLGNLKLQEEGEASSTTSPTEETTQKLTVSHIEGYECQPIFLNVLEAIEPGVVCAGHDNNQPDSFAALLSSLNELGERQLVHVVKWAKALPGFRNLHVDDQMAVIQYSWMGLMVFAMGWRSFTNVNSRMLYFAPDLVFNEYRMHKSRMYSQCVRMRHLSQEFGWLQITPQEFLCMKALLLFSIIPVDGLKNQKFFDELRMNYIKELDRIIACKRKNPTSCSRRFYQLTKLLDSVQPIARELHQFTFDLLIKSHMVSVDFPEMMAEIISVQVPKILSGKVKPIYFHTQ

Glucocorticoid receptor (Homo sapiens), sequence (P04150 whole entry, looked up): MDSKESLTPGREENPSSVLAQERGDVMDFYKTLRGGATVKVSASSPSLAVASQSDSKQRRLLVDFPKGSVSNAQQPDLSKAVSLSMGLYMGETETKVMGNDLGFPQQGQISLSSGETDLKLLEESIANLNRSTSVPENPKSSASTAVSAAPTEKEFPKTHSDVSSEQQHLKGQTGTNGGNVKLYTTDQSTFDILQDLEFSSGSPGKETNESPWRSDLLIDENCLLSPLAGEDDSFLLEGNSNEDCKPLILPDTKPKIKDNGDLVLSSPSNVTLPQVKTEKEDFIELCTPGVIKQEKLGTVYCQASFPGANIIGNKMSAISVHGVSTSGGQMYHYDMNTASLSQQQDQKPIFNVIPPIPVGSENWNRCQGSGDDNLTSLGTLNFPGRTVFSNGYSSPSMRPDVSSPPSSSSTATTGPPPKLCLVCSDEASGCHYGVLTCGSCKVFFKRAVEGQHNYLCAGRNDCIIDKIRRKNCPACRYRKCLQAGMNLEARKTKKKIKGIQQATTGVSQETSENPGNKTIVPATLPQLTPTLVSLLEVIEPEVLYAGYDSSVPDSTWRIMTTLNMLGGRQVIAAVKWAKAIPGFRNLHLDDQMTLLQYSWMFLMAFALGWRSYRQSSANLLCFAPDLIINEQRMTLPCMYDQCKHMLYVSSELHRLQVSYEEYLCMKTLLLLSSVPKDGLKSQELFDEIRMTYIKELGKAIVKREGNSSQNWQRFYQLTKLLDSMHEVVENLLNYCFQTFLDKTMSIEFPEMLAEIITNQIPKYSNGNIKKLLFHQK

For `CCCCCCCCCCCCCCCCC(C(=O)O)C(O)(CC(=O)O)C(=O)O` (stereo not drawn), the call in assay [1], in assay [2], in [3] and in [4] was inactive. The Potency entry in assay [5], in assay [6], in [7], in assay [8], in [9] and in assay [10] was “inactive” each time. Moreover, the Potency result in assay [11] and in assay [12] was “inactive” each time.

For `CCCCCCOC(=O)c1cccnc1`, the result in [1], in assay [2] and in assay [4] was inactive. The Potency entry in assay [13], in assay [5], in [6], in assay [14], in [15] and in [16] was “inactive” throughout. Moreover, the Potency entry in [7], in assay [17], in assay [8], in [9] and in assay [11] was “inactive” in each case.

With `CCCCCCCCOC(=O)c1cc(O)c(O)c(O)c1`, the call in assay [1], in assay [2], in [3] and in assay [4] was inactive. For the same molecule, the Potency entry in assay [13], in assay [5] and in assay [6] was “inactive” each time. Also, the Potency in assay [17] was 1.37 µM (active); in assay [8] it was 611 nM (active); in [11], 48.6 µM (active).

In the case of `N[C@@H](Cc1ccc(O)c(O)c1)C(=O)O`, the result in [1], in assay [2] and in [3] was inactive. Further, the Potency entry in assay [13], in assay [5], in assay [14], in assay [16], in assay [8] and in assay [9] was “inactive” throughout. Further, the Potency entry in assay [11] is “inactive”.

Regarding `c1ccc(-n2cnnn2)cc1`, the molecule was classed as inactive in assay [1], in assay [2] and in assay [4]. In addition, the Potency entry in assay [13], in assay [5], in assay [6], in [14], in [15] and in [16] was “inactive” each time. For the same molecule, the Potency result in assay [7], in assay [8], in assay [9] and in assay [11] was “inactive” in each case.

Consider `O=C(CCCCCCCCc1cccnc1)N1CCC(C=C(c2ccccc2)c2ccccc2)CC1`, for which the Potency result in [18], in assay [5], in assay [6], in [9], in assay [19] and in assay [10] was “inactive” each time. Further, the Potency entry in assay [11] and in assay [12] was “inactive” each time. Moreover, the molecule was called inactive in assay [2], in [3] and in [4]. In addition, the Potency was 21.9 µM (active) in assay [15]; 34.7 µM (active) in assay [16]; 48.6 µM (active) in assay [7]; 24.3 µM (active) in assay [17]; 24300 nM (active) in [8].

For the molecule `C(=C\c1ccncc1)/c1ccccc1`, the Potency result in assay [18], in assay [13], in assay [5], in assay [6], in assay [14] and in assay [15] was “inactive” each time. Besides, the Potency entry in assay [16], in [9] and in assay [11] was “inactive” each time. For the same molecule, the call in assay [2] and in [4] was inactive. The Potency result in assay [7] was “inactive and 26.6 µM (active)”; in assay [17], “inactive and 26.6 µM (active)”; in assay [8], “inactive and 26.6 µM (active)”.

Turning to `C[C@@H]1C[C@H]2[C@@H]3C[C@H](F)C4=CC(=O)C=C[C@]4(C)[C@@]3(Cl)[C@@H](O)C[C@]2(C)[C@H]1C(=O)COC(=O)C(C)(C)C`, the Potency entry in [18], in assay [13], in [5], in assay [6], in assay [16] and in [7] was “inactive” each time. In addition, the Potency entry in assay [8], in assay [9] and in assay [11] was “inactive” throughout. The result in assay [2], in assay [3] and in assay [4] was inactive.

Consider `Cc1cccc(C)c1NC(=O)C1CCCCN1C` (stereo not drawn), for which the Potency entry in [18], in assay [13], in [5], in assay [6], in assay [14] and in [15] was “inactive” in each case. Also, the Potency result in assay [16], in assay [7], in assay [8] and in [11] was “inactive” throughout. The call in [2] and in [4] was inactive.

For the molecule `CC(CNC(=O)c1cccnc1)NC(=O)c1cccnc1` (stereo not drawn), the Potency result in assay [18], in [13], in [5], in [6], in assay [14] and in assay [16] was “inactive” each time. The Potency result in assay [7], in assay [8], in assay [9] and in [11] was “inactive” throughout. Besides, the outcome in assay [2], in assay [3] and in assay [4] was inactive.

As for `CC[C@H]1OC(=O)C[C@@H](O)[C@H](C)[C@@H](O[C@@H]2O[C@H](C)[C@@H](O[C@H]3C[C@@](C)(O)[C@@H](O)[C@H](C)O3)[C@H](N(C)C)[C@H]2O)[C@@H](CC=O)C[C@@H](C)C(=O)/C=C/C(C)=C/[C@@H]1CO[C@@H]1O[C@H](C)[C@@H](O)[C@@H](OC)[C@H]1OC`, the Potency result in assay [18], in assay [13], in [5], in [6], in assay [16] and in [7] was “inactive” in each case. Further, the Potency entry in assay [9] and in [11] was “inactive” in each case. Moreover, the result in [2], in [3] and in assay [4] was inactive.

Consider `N[C@H](CO)C(=O)O`, for which the Potency result in assay [18], in assay [13], in assay [5], in [6], in assay [14] and in [16] was “inactive” throughout. Besides, the Potency entry in assay [7], in assay [9] and in assay [11] was “inactive” in each case. Moreover, the outcome in assay [2] and in [3] was inactive.

With `CO[C@H](C(=O)[C@@H](O)[C@@H](C)O)C1Cc2cc3cc(O[C@H]4C[C@@H](O[C@H]5C[C@@H](O)[C@H](O)[C@@H](C)O5)[C@@H](O)[C@@H](C)O4)c(C)c(O)c3c(O)c2C(=O)[C@H]1O[C@H]1C[C@@H](O[C@H]2C[C@@H](O[C@H]3C[C@](C)(O)[C@H](O)[C@@H](C)O3)[C@H](O)[C@@H](C)O2)[C@H](O)[C@@H](C)O1` (stereo partly drawn), the Potency entry in assay [18], in assay [13], in [5], in assay [6], in assay [9] and in [10] was “inactive” each time. In addition, the Potency result in assay [11] was “inactive”. Besides, the molecule was classed as inactive in assay [2], in assay [3] and in assay [4]. Moreover, the Potency in assay [16] was 1.34 µM (active); in assay [7] it was 94.4 nM (active) and 47.3 nM (active); in assay [17], 84.1 nM (active) and 37.6 nM (active); in assay [8] it was 75 nM (active) and 33.5 nM (active); in assay [12] it was 473 nM (active) and 266 nM (active).

As for `N=C(N)c1ccc(/C=C/c2ccc(C(=N)N)cc2O)cc1`, the Potency entry in assay [18], in [13], in assay [5], in assay [6], in assay [16] and in [9] was “inactive” in each case. For the same molecule, the Potency entry in assay [11] was “inactive”. In addition, the molecule was classed as inactive in [2], in assay [3] and in assay [4].
